Most compounds without a hit are left out; they make up all but 4% or so of the library.
TRPM1 prom inh: inhibitors of MITF-dependent TRPM1 promoter reporter, primary screen, cell-based, SK-MEL-5, single point, luciferase | inhibition, % at 12.5 µM | 330,000 tested, 0.83% active | SK-MEL-5 TRPM1 promoter luciferase, 24 h;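 active = mean inhibition across replicates of 60% or more, whatever share of single replicates reaches that level; inconclusive = some that reach 60%, reason not given; inactive = mean inhibition across replicates below 60%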
PAX8 reporter: inhibitors of PAX8-driven TPO luciferase reporter, primary screen, RMG-I cells, single concentration | AID 652154, 2013 | inhibition, % at 12.6 µM | SteadyGlo, 24 h | 360,000 tested, 1.2% active;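 active = mean replicate inhibition at least 60% with every replicate also reaching 60%; inconclusive = only one of the two criteria is met; inactive = mean below 60% and not all replicates reaching 60%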;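 note: luciferase light reporting Pax8 driven TPO promoter activity; plate controls were median of neutral control wells for no effect and mitoxantrone controls for full effect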
MITF act: activators of MITF-driven TRPM1 promoter reporter, primary screen, cell-based, SK-MEL-5, luciferase, single point; SK-MEL-5 TRPM1-promoter luciferase, 24 h; % of positive control, neutral wells = 0; activation, % at 12.5 µM; 300,000 tested, 0.75% active; AID 588334, 2011;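 active = mean activation of at least 80% with every replicate also reaching 80%; inconclusive = mean reaches 80% but some replicate falls short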;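 note: 0% = neutral control wells and 100% = parthenolide positive control wells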
Wnt act: Wnt/beta-catenin pathway activators, primary screen, cell-based, plate reader, single point; Wnt/beta-catenin reporter cell assay, activator; activation, % at 9.35 µM; 300,000 tested, 1.2% active; in the data active = activation above about 30%, passing the limit was not always enough; inconclusive = no clear call, values can overlap the other calls;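 note: 0% = neutral control wells and 100% = positive control wells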
esBAF inh: Bmi1 luciferase reporter increase in mESCs, primary screen, esBAF inhibitor project, mouse ES cells, Bmi1 luciferase knock-in, single point; 24 h; 100% = twice the neutral-well signal; reporter increase, % at 12.5 µM; 350,000 tested, 2% active; AID 602393, 2012; in the data active = activation above about 40%; inconclusive = no clear call, values can overlap the other calls;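 note: 0% = median of the plate's neutral control wells and 100% = double that signal; a rise in the Bmi1 reporter signal indicates esBAF inhibition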
EWS-Fli inh: EWS/Fli-driven NR0B1 reporter inhibitors, primary screen, A673 cells, NR0B1 luciferase, luminescence, MLPCN library; 350,000 tested, 0.67% active; viability-normalised; inhibition, % at 12.6 µM;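 active = mean inhibition of at least 50% after viability correction, with every replicate also passing that limit; inconclusive = mean reaches 50% but only one of two replicates passes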;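 note: firefly luciferase signal divided by Alamar Blue viability fluorescence both relative to DMSO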
An asterisk follows results filed as active; ? = inconclusive; / = no result shown; ! = a repeat was not active.

SMILES	TRPM1 prom inh	PAX8 reporter	MITF act	Wnt act	esBAF inh	EWS-Fli inh
C[C@H](CO)N1C[C@H](C)[C@H](CN(C)C(=O)Nc2ccc(F)cc2)Oc2ccc(N(C)C)cc2C1=O	/	8	/	/	-3	2
Cc1ccccc1NC(=O)CSCc1nc(N)nc(Nc2ccccc2C)n1	-8	8	15	1	/	-2
O=C(Cn1nnc(-c2ccc(OCc3ccccc3F)cc2)n1)N1CCOCC1	-70	/	76	/	41*	/
c1ccc2oc(-c3ccn[nH]3)cc2c1	-50	-110	/	40*	/	-130
CC1(C)CC(=O)C(=Cc2cn(CCC#N)nc2-c2ccc(Cl)cc2)C(=O)C1	-8	-11	11	-2	/	5
Nc1c(C(=O)Nc2ccc3c(c2)OCCO3)nnn1Cc1ccccc1Cl	-146	-219	145*	25	74*	-87
COc1ccc(NC(=O)N(C)C[C@@H]2Oc3c(NS(=O)(=O)c4ccc(Cl)cc4)cccc3C(=O)N([C@@H](C)CO)C[C@H]2C)cc1	/	12	/	/	-1	-2
Cc1cccc(CS(=O)(=O)c2ncc(Cl)c(C(=O)Nc3c(C)cccc3C)n2)c1	19	-13	-18	-2	-7	/
O=c1c2ccccc2ncn1CCCOc1ccccc1[N+](=O)[O-]	-69	/	65	22	62*	/
O=C(O)c1cccc(CN2C(=O)SC(Nc3cccc4ccccc34)C2=O)c1 (stereo not drawn)	10	22	-9	40*	-3	20
C=CCNC(=O)[C@@H]1[C@H]2C(=O)O[C@H](c3ccccc3)[C@H](c3ccccc3)N2[C@H](c2ccccc2OCCO)[C@@]12C(=O)N(C(=O)OCCOC)c1ccccc12	/	87*	/	/	/	7
CC(C)CC#Cc1ccc2c(c1)O[C@H](CN(C)Cc1ccc(C(=O)O)cc1)[C@@H](C)CN([C@H](C)CO)S2(=O)=O	/	80*	/	/	6	2
O=C(C[C@@H]1CC[C@H]2[C@@H](COC[C@@H](O)CN2Cc2cccc(C(F)(F)F)c2)O1)NCc1ccc(F)cc1	/	98*	/	/	4	28
O=C(O)c1ccc2oc(SCC(=O)N3CCCCC3)nc2c1	-33	/	/	/	59*	/
COC(=O)C(C)n1cnc2c(cnn2-c2ccc(Cl)cc2)c1=O (stereo not drawn)	-45	/	48	/	53*	/
CCOC(=O)c1c(C)oc2c1cc(O)c1ccccc12	-45	/	47	/	/	/
O=C(C[C@@H]1CC[C@H](NC(=O)c2ccccc2)[C@@H](CO)O1)Nc1ccc(-c2ccccc2)cc1	/	25	/	/	11	4
COc1cccc(NC(=O)CN(C)C(=O)c2sc3cc(Cl)ccc3c2Cl)c1	-2	-14	2	-1	-5	1
COc1ccc2c3c(n(C)c2c1)[C@H](CO)N(C(=O)CN(C)C)CC31CN(S(C)(=O)=O)C1	/	/	/	/	/	3
CCn1c(-c2ccccc2)c(C(=O)CCl)c2ccccc21	73*	39	-71	-1	/	34
O=C(Nc1nnc(-c2ccccc2F)s1)C1CCCO1 (stereo not drawn)	-62	-198	66	51*	/	/
Fc1cccc2sc(N3CCCC3)nc12	-80	-53	86*	14	/	-52
COCC#Cc1cnc2c(c1)C(=O)N([C@@H](C)CO)C[C@H](C)[C@H](CN(C)C(=O)c1ccc(F)cc1)O2	/	/	/	/	-1	4
C[C@@H]1CCCCO[C@@H](CN(C)S(=O)(=O)c2ccccc2)[C@H](C)CN([C@@H](C)CO)C(=O)c2cc(NC(=O)NC3CCCCC3)ccc2O1	/	10	/	/	4	3
Cc1cccc(-c2nsc(SCC(=O)N3CCCC3)n2)c1	-75	-160	89*	29	/	/
SMILES	TRPM1 prom inh	PAX8 reporter	MITF act	Wnt act	esBAF inh	EWS-Fli inh
CC(Cc1cnccn1)NC(=O)c1cc(COc2ccc(F)cc2F)on1 (stereo not drawn)	2	1	-3	-1	-6	-5
Cc1ccnc(NC(=O)CNC(=O)COc2ccccc2)c1	-87	-116	90*	38*	74*	-77
Cc1cccc(-n2cnc(C(=O)NC3CCCCCC3)c2)n1	-88	/	?	/	68*	/
O=C(Nc1nnc(-c2ccncc2)s1)C1CCCO1 (stereo not drawn)	-13	/	11	/	9	/
COc1ccc(NC(=O)N2CCCCN3[C@@H](CO)[C@H](c4ccc(C#Cc5ccccc5)cc4)[C@@H]3C2)cc1	/	70*	/	/	/	8
C[C@H]1CCCCO[C@@H](CN(C)Cc2ccc(C(F)(F)F)cc2)[C@@H](C)CN([C@@H](C)CO)C(=O)c2cc(N(C)C)ccc2O1	/	35	/	/	-1	36
CNC(=O)C[C@H]1CC[C@@H]2[C@@H](COc3ccc(NC(=O)Nc4cccc(Cl)c4)cc3C(=O)N2C)O1	/	-31	/	/	-2	-11
OCCN=c1cc(-c2ccccc2)oc2ccc(Cl)cc12	-59	/	65	18	46*	/
O=C(C[C@@H]1CC[C@H]2[C@@H](COC[C@@H](O)CN2C(=O)c2ccccc2F)O1)N1CCOCC1	/	-1	/	/	-1	-5
N#Cc1ccccc1NC(=O)c1ccc2c(c1)OCCO2	-107	-158	/	6	45*	-98
O=C(COc1ccc([N+](=O)[O-])cc1Cl)N1CCc2ccccc21	-115	-222	119*	42*	66*	-109
Cc1cc(C(=O)CSc2ccc(F)cc2)cc(C)c1O	-66	-160	66	11	56*	-25
Cc1cccc(C)c1N1CCN(C(=O)Nc2ccc3c(c2)OCCO3)CC1	-12	-72	/	45*	22	/
CC(C)C#Cc1cnc2c(c1)C(=O)N([C@H](C)CO)C[C@H](C)[C@@H](CN(C)C(=O)C1CCC1)O2	/	/	/	/	0	8
COc1ccc(-c2nc3c4ccccc4ccn3c2Cc2ccccc2)cc1OC	/	-38	/	6	45*	-71
CC(C)(C)N(Cc1ccc2c(c1)OCO2)C(=O)/C=C\S(=O)c1ccccc1 (stereo not drawn)	90*	95*	-89	-6	/	46
Cc1nc(-c2ccc(Cl)cc2)sc1C1(C)CC(c2cccc(Cl)c2)=NO1 (stereo not drawn)	-35	-1	39	11	21	-45
CC(C)NC(=O)N(C)C[C@H]1OCCCC[C@H](C)Oc2ccc(NC(=O)Cc3ccccc3)cc2C(=O)N([C@@H](C)CO)C[C@@H]1C	/	17	/	/	/	/
C/C(=N\NC(=O)c1ccco1)c1ccc(-c2ccccc2)cc1	-79	-32	76	26	59*	-116
C[C@H]1CN([C@@H](C)CO)C(=O)Cc2cc(NC(=O)Nc3ccc4c(c3)OCO4)ccc2O[C@H]1CN(C)CC1CCCCC1	/	-9	/	/	-5	-5

Bioassay records deposited in PubChem BioAssay by Broad Institute.
